# Assay outcomes from PubChem.
# Shown are actives, neighbours in structure and some others; about 3.4% of the full set was active somewhere.
# GPR151 activ – activators of human GPR151, primary screen, cell-based, PathHunter beta-arrestin, luminescence. G-protein coupled receptor 151 (Homo sapiens), Q8TDV0. PathHunter beta-arrestin GPR151 cells. activation, % at 11.2 µM. actives 1% (n = 650,000); in the data active = activation above about 4.9%;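 also: 0% = median of compound wells and 100% = cells with positive control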
# FBW7 activator – FBW7 E3 ligase activators, primary screen, biochemical, AlphaScreen, human; F-box/WD repeat-containing protein 7 (Homo sapiens), Q969H0; AlphaScreen FBW7–phospho-cyclin E peptide binding, activator screen; normalized activity (activation), % at 26.1 µM; actives 0.13% (n = 650,000); AID 1259310, 2017; in the data active = normalized activity above about 1.9%;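 also: purified mutant Fbw7 with reduced substrate affinity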
# TEAD-YAP inh – TEAD-YAP interaction inhibition, primary screen, TEAD-YAP interaction inhibitor project, luminescence, HEK-TIYL cells; AID 1259422, 2018; inhibition, % at 9.12 µM; actives 1.4% (n = 640,000); TEAD-Gal4/YAP UAS-luciferase luminescence; in the data active = inhibition above about 32%;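 also: 0% = median of test compound wells and 100% = reference inhibitor wells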
# MITF primary – MITF inhibitors, primary screen, biochemical, AlphaScreen, human; AID 1259374, 2018; AlphaScreen MITF homodimerization, bead proximity signal; Microphthalmia-associated transcription factor (Homo sapiens), O75030; inhibition, % at 2.6 µM; actives 0.91% (n = 650,000); in the data active = inhibition above about 50%;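 also: 0% = vehicle wells with protein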
# GPR151 conf act – GPR151 activators, triplicate retest, confirmation, cell-based, PathHunter beta-arrestin, luminescence | shares compounds with GPR151 activ | GPR151 PathHunter beta-arrestin cells, 90 min; % of EA-reagent control over plate median | activation, % at 11.2 µM | 6,700 tested, under 10 active | AID 1508609, 2020;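 active = mean percent activation across replicates above the confirmation screen cutoff of 4.91%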
# GPR119 ag – GPR119 activators in beta-arrestin cells, counter-screen for GPR151 activator project, cell-based, PathHunter beta-arrestin, luminescence, triplicate; shares compounds with GPR151 activ; activation, % at 11.2 µM; AID 1508611, 2020; actives 0.3% (n = 6,700); 90 min; 0 = compound-well median, 100 = enzyme-acceptor control;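 active = mean percent activation in the counterscreen above 29.09%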;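 also: counterscreen on off-target GPR119 to flag nonselective hits from the GPR151 activator screen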
# Target sequence (Q8TDV5 whole entry, looked up): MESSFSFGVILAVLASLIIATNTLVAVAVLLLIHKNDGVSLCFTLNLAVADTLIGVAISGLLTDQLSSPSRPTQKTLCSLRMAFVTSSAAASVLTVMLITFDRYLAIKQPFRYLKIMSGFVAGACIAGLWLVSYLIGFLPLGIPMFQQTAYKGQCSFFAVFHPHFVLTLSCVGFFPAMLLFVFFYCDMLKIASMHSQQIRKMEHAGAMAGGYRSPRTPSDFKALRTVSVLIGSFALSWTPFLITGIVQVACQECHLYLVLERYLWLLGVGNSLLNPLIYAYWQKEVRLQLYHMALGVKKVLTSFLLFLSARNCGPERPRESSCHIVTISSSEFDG
# * hit, by the source's call; x = no result given.
SMILES,GPR151 activ,FBW7 activator,TEAD-YAP inh,MITF primary,GPR151 conf act,GPR119 ag
N#Cc1ccc(COC(=O)CCC(=O)c2cccs2)cc1,-1,0,4,7,x,x
O=C(COc1ccc(N2CC(C(=O)O)CC2=O)cc1)Nc1ccc(Cl)c(Cl)c1 (centres undefined),0,0,-4,14,x,x
Fc1cccc(Nc2nc(Cl)nc(Cl)n2)c1,1,0,2,7,x,x
COc1ccc(-c2nc3c(Nc4ccc(N5CCOCC5)cc4)ncnc3n2C(C)C)cc1,1,0,-10,-10,x,x
COc1ccc(N2C(=O)/C(=C/c3cccs3)C(=O)NC2=S)c(OC)c1,5.2*,0,8,8,0,2
CCN(CC)CCCCCCn1c(C)cc(=O)n(C)c1=O,0,0,-1,36,x,x
O=C(NC1CC1)c1ccc(-c2cnc3c(NCCO)nccn23)cc1,0,0,0,17,x,x
COc1cc(NC(=O)c2cccc(-n3cc(NC(=O)N[C@@H](C)c4ccccc4)cn3)c2)ccc1N1CCOCC1,5.7*,0,3,10,0,-4
O=C1N[C@@H](Cc2c[nH]c3ccccc23)C(=O)N2CCN(Cc3ccccc3Cl)C[C@H]12,-1,0,-1,15,x,x
O=C(Nc1nnc(S(=O)(=O)N2CCc3ccccc32)s1)c1cccs1,5.2*,0,-2,-13,1,3
COC(=O)c1ccc(/C=N/NC(=O)c2cc(-c3cccs3)[nH]n2)cc1,7.4*,0,11,-1,0,8
COc1ccc(/C=C2\SC(=S)N(CCC(=O)N3CCOCC3)C2=O)cc1,2,0,3,8,x,x
Cc1cc(NC(=O)C2CC2)n(-c2nc3ccccc3[nH]2)n1,9.1*,0,29,-1,0,-5
O=Cc1c(NC(=O)c2ccccc2)sc2c1CCCC2,0,0,-39,-8,x,x
COc1cc(C(=O)N2CCCC2C(=O)O)cc(OC)c1OC (centres undefined),5.0*,-1,3,22,0,8
Cc1cccn2c(CNCCc3ccccn3)c(C(=O)N3CCOCC3)nc12,5.9*,0,-6,-9,0,3
Cc1nn(CCc2nn[nH]n2)c2nc(-c3ccc4c(c3)OCO4)cc(C(F)(F)F)c12,-1,0,4,6,x,x
COc1ccc(S(=O)(=O)Nc2ccc(I)cc2)cc1C,6.8*,0,4,2,0,-8
CCOc1ccc(/C=C2\Oc3c(ccc(O)c3CN3CCN(CCO)CC3)C2=O)cc1,-1,0,-6,-8,x,x
CN(C)CCNc1ccc(S(C)(=O)=O)cc1,1,0,1,-10,x,x
O=C(Cc1n[nH]c(=O)c2ccccc12)Nc1ccccn1,5.4*,0,0,7,0,-7
CCC(=O)Nc1nc(-c2cccc(Br)c2)cs1,0,0,-35,-18,x,x
COc1ccc(CCNc2nc(NC3CCC(O)CC3)nc3c2ncn3Cc2ccc(C(F)(F)F)cc2)cc1 (centres undefined),5.9*,0,36*,-13,0,37*
CC(=N)c1c(O)c2cc([N+](=O)[O-])ccc2oc1=O,5.7*,0,9,0,0,1
CCCCC[C@H](O)/C=C/[C@H]1[C@H](O)CC(=O)[C@@H]1C/C=C\CCCC(=O)NCCO,1,x,x,3,x,x
SMILES,GPR151 activ,FBW7 activator,TEAD-YAP inh,MITF primary,GPR151 conf act,GPR119 ag
CCOC(=O)c1c(NC(=O)COc2c(F)c(F)cc(F)c2F)sc2c1CCCC2,5.0*,1,8,13,1,9
CCOC(=O)CSC1=C(C#N)C(c2ccc(C)cc2)CC(=O)N1 (centres undefined),-1,0,1,9,x,x
Cc1ccc(-c2oc3ccccc3c(=O)c2OC(=O)CN2C(=O)c3ccccc3C2=O)cc1,11*,0,-17,20,-1,-6
CC(CCc1ccc(O)cc1)N1CCC(=O)N(Cc2ccc(F)cc2)CC1 (centres undefined),0,0,-1,-2,x,x
C=C(C)CNc1nncc(-c2ccccc2C)n1,6.2*,0,-5,-6,0,1
O=C(COc1ccc(Cl)cc1)Nc1ccccn1,9.2*,0,49*,-20,1,-51
COc1ccc(C2C(C(=O)OCCc3ccccc3)=C(C)NC3=C2C(=O)CC(c2ccccc2)C3)cc1 (centres undefined),1,2,0,7,x,x
CC(=O)Nc1ccc(NC(=O)c2cccc(-c3ccc(N4CCOCC4)nc3)c2)cc1,0,0,-78,-13,x,x
O=C(NC1CC1)c1cnc(Nc2ccc3ncccc3c2)s1,6.3*,0,-37,2,-1,-12
CC(C)(C)C1CCC(C(=O)OCC(=O)Nc2ccccc2)CC1 (centres undefined),1,0,1,3,x,x
COc1ccc(-c2cc(C(F)(F)F)n3nc(C(=O)Nc4ccc(Cl)c(Cl)c4)c(Cl)c3n2)cc1,0,0,5,7,x,x
COc1ccccc1N1CCN(C2CCCN(Cc3cccn3-c3cccnc3)C2)CC1 (centres undefined),7.5*,0,4,4,0,4
CC1CCN(S(=O)(=O)c2ccc(C(=O)Nc3nc(-c4ccncc4)cs3)cc2)CC1,4.9*,0,-10,-9,0,10
COc1ccc(S(=O)(=O)N(C)CC(=O)Nc2cccc(OC)c2)cc1,6.2*,0,-1,9,0,-10
COCCCn1c(-c2ccc(F)cc2)nc2c(c(=O)c3ccccc3n2C)c1=O,5.9*,1,0,16,0,-5
CCN(CC)c1ccc(/C=N/NC(=O)c2ccccc2Cl)c(O)c1,7.3*,0,1,8,0,-8
Cc1ccc(NC(=O)C(Sc2ccccc2)c2ccccc2)cc1[N+](=O)[O-] (centres undefined),8.4*,0,-2,14,0,-10
O=c1[nH]c2ccccc2nc1/C=C/c1ccc2c(c1)OCO2,0,0,-37,4,x,x
